According to PubChem BioAssay (EPA / NIEHS):
Results filed as inconclusive are left out. The source made the active and inactive calls. How the source made its calls, unless noted: active means hit-call score of the fitted dose curve at least 0.9, where 1 is the maximum; inactive means score below 0.9.

Experiments:
[1] = target: Nuclear receptor subfamily 4 group A member 2 (Homo sapiens) (UniProt P43354); test: ATG_NURR1_TRANS: Attagene TRANS-FACTORIAL HepG2 Assay for human Nuclear Receptor Related Protein 1 (NURR1) (AID 2282985; active means hit-call score of the fitted dose curve at least 0.9, where 1 is the maximum); details: HepG2 Attagene TRANS reporter, mRNA readout
Sequence of Nuclear receptor subfamily 4 group A member 2 (Homo sapiens) (P43354 whole entry, looked up, the tested form may be a part): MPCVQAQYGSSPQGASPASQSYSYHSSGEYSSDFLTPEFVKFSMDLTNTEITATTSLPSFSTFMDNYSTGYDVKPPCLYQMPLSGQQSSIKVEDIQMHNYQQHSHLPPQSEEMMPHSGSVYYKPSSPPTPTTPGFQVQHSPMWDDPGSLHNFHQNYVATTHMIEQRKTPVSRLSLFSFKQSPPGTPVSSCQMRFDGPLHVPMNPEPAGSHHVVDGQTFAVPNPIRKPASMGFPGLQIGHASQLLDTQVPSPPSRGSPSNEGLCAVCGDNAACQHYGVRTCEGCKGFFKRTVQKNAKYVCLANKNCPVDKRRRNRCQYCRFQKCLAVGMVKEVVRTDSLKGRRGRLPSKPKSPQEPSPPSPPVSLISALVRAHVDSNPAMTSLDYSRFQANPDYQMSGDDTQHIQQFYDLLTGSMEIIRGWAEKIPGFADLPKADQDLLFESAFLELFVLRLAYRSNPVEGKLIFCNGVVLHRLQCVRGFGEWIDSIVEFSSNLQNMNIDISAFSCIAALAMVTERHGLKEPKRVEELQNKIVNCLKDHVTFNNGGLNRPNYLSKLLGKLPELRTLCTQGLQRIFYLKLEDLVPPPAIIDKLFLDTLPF
In short: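 Chimeric NR-Gal4 fusion activity measured in HepG2 after 24 h treatment. Reporter transcripts detected by RT-PCR and capillary electrophoresis fluorescence; positive-direction curve fitting against DMSO.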

[2] = target: Nuclear respiratory factor 1 (Homo sapiens) (UniProt Q16656); test: ATG_NRF1_CIS: Attagene CIS-FACTORIAL HepG2 Assay for human Nuclear Respiratory Factor 1 (NRF1) Orphan Gene (AID 2282987); details: HepG2 NRF1 cis-element reporter, Attagene multiplex; actives raise or lower the signal
Sequence of Nuclear respiratory factor 1 (Homo sapiens) (Q16656 whole entry, looked up): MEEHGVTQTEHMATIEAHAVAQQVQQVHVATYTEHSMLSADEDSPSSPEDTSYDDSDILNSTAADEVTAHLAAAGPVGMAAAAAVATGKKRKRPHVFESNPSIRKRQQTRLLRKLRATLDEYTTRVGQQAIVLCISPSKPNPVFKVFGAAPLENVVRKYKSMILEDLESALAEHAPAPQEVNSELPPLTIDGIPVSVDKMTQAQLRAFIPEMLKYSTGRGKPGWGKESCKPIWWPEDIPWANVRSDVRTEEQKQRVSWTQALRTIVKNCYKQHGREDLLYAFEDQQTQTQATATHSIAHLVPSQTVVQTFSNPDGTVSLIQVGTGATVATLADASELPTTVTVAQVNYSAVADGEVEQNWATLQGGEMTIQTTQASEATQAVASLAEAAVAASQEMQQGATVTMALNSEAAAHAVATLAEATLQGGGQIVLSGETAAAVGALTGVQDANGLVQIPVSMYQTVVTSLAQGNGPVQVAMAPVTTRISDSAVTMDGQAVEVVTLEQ
In short: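 Measured: fluorescent reporter-specific RT-PCR products from transfected HepG2 cells, separated by capillary electrophoresis. Exposure lasted 24 h. Analysis used bidirectional curve fitting with DMSO as negative control.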

[3] = ATG_NFI_CIS: Attagene CIS-FACTORIAL HepG2 Assay for human Nuclear Factor I (NFI) (AID 2282989); details: HepG2 cis-regulatory reporter, NFI response element transcription; actives raise or lower the signal
In short: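 Reporter transcripts were measured by RT-PCR with fluorescent primer extension and capillary electrophoresis 24 h post-treatment. HepG2 cells carried transiently transfected cis-regulated reporter constructs reporting endogenous factor activity; gain or loss fitted against DMSO baseline.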

[4] = target: Myc proto-oncogene protein (Homo sapiens) (UniProt P01106); test: ATG_Myc_CIS: Attagene CIS-FACTORIAL HepG2 Assay for human Myelocytomatosis (Myc) Proto-Oncogene Transcription Factor (AID 2282990); details: HepG2, Attagene cis-reporter transcription factor activity; actives raise or lower the signal
Sequence of Myc proto-oncogene protein (Homo sapiens) (P01106 whole entry, looked up): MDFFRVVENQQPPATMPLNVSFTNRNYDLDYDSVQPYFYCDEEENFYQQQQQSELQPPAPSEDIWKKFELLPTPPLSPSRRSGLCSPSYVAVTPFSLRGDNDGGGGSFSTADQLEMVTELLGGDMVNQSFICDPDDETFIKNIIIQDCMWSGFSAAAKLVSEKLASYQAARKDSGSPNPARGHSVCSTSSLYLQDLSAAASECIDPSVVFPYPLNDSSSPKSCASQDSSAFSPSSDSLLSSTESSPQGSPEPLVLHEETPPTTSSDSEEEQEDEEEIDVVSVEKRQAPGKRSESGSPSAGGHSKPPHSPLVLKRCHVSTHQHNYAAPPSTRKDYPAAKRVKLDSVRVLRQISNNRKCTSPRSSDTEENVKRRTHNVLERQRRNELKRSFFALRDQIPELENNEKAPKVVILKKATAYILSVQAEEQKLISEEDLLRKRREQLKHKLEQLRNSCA
In short: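 Multiplexed cis-reporter transcription in HepG2 cells after 24 h chemical treatment. Reporter mRNA measured by RT-PCR and capillary electrophoresis fluorescence; activity fitted bidirectionally against DMSO control.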

[5] = ATG_NF_kB_CIS: Attagene CIS-FACTORIAL HepG2 Assay for human Nuclear Factor Kappa B (NF-kB) (AID 2282991); details: HepG2 Attagene cis-factorial NF-kB reporter mRNA; actives raise or lower the signal
In short: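 Fluorescence of labelled RT-PCR products separated by capillary electrophoresis gives reporter mRNA levels from transfected HepG2 cells exposed 24 h; values are fitted in both directions relative to DMSO.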

[6] = ATG_NRF2_ARE_CIS: Attagene CIS-FACTORIAL HepG2 Assay for human Nuclear Factor Erythroid 2 Related Factor 2 (NFR2) response to Antioxidant Response Elements (ARE) (AID 2282992); details: HepG2 Attagene ARE/NRF2 reporter, transcription factor activity; actives raise or lower the signal
In short: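 Using transiently transfected HepG2 cells exposed for 24 h, reporter mRNA levels were determined by RT-PCR with fluorescent primer extension and capillary electrophoresis, analysed for gain or loss of signal against DMSO.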

[7] = ATG_Oct_MLP_CIS: Attagene CIS-FACTORIAL HepG2 Assay for human Octamer-Binding Transcription Factor (Oct) (AID 2282993); details: HepG2 Attagene cis-factorial Oct reporter, mRNA; actives raise or lower the signal
In short: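 Readout is reporter transcript level from RT-PCR with fluorescent primer extension and capillary electrophoresis, fitted in both directions against DMSO. Transfected HepG2 reporter units report endogenous factor activity after 24 h dosing.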

[8] = target: Cellular tumor antigen p53 (Homo sapiens) (UniProt P04637); test: ATG_p53_CIS: Attagene CIS-FACTORIAL HepG2 Assay for human p53 Transcription Factor (AID 2282994); details: HepG2 p53 cis-element reporter, Attagene mRNA; actives raise or lower the signal
Sequence of Cellular tumor antigen p53 (Homo sapiens) (P04637 whole entry, looked up, the tested form may be a part): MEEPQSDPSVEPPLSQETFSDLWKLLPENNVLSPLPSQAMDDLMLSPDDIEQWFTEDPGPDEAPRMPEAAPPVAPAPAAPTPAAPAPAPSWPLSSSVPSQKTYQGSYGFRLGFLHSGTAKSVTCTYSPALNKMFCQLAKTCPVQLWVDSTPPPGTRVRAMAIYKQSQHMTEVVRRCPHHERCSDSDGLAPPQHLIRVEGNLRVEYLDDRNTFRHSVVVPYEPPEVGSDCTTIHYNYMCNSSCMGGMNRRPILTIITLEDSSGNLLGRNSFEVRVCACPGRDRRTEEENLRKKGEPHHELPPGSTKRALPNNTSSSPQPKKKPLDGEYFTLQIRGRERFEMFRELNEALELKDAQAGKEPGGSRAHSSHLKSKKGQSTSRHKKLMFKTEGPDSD
In short: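 In HepG2 cells, reporter transcription units under cis-regulatory promoters were transiently introduced. Following 24 h treatment, RNA was processed to labelled, digested cDNA fragments read by capillary electrophoresis; fitting was bidirectional versus DMSO.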

[9] = target: human Peroxisome Proliferator-activated Receptor alpha (PPARa), PPARA (gene 5465) (UniProt Q07869); test: ATG_PPARa_TRANS: Attagene TRANS-FACTORIAL HepG2 Assay for human Peroxisome Proliferator-activated Receptor alpha (PPARa) (AID 2283001; active means hit-call score of the fitted dose curve at least 0.9, where 1 is the maximum;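 on AC50: potency for gain of reporter signal over DMSO so agonist or activator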)
Sequence of human Peroxisome Proliferator-activated Receptor alpha (PPARa), PPARA (gene 5465) (Q07869 whole entry, looked up): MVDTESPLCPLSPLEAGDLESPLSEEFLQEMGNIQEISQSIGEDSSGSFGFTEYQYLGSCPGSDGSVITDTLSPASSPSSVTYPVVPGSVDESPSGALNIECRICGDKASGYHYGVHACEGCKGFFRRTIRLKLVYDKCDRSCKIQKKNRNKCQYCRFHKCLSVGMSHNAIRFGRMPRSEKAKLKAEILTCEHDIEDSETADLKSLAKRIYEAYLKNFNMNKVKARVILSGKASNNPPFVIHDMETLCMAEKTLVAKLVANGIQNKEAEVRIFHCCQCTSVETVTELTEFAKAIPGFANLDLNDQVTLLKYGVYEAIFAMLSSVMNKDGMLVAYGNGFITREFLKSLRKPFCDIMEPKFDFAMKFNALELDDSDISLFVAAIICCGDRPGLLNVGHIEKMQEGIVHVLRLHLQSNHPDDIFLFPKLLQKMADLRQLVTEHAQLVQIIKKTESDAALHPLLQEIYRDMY
In short: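 Cells (HepG2) are transfected with multiple reporter transcription units, exposed to chemical for 24 h, then total RNA is reverse-transcribed and amplified. Labelled products are quantified by capillary electrophoresis; induction is referenced to DMSO.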

[10] = target: Transcriptional activator Myb (Homo sapiens) (UniProt P10242); test: ATG_Myb_CIS: Attagene CIS-FACTORIAL HepG2 Assay for human Myeloblastosis (Myb) Proto-Oncogene Transcription Factor (AID 2282986); details: HepG2 Attagene CIS-FACTORIAL Myb reporter transcription; actives raise or lower the signal
Sequence of Transcriptional activator Myb (Homo sapiens) (P10242 whole entry, looked up): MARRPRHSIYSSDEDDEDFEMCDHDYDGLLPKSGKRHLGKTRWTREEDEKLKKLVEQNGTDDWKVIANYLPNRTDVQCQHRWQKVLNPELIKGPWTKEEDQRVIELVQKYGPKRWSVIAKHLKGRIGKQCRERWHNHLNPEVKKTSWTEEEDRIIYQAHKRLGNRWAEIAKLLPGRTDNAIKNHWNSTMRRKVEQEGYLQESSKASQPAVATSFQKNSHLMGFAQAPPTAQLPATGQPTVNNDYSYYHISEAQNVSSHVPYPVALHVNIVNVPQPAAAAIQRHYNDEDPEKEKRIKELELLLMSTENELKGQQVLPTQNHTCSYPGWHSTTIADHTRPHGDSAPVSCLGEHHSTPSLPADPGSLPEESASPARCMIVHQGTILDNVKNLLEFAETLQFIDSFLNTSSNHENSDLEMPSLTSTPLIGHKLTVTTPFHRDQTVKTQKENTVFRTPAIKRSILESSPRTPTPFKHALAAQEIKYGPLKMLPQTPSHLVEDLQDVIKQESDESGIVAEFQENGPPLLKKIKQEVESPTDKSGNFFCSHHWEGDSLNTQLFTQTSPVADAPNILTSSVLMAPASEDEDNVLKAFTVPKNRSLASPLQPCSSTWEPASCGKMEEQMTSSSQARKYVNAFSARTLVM
In short: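 After 24 h of compound dosing, total RNA from transfected HepG2 cells is reverse-transcribed and the reporter sequences amplified, labeled and separated by capillary electrophoresis. Values come from bidirectional fitting against DMSO.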

[11] = BSK_3C_TissueFactor: BioMAP Diversity Plus: 3C Assay for Tissue Factor Biomarker Activity (AID 2282997); details: BioMAP 3C HUVEC, tissue factor biomarker readout; actives raise or lower the signal
In short: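 HUVEC, 3C system, 24 h post-dose; Tissue Factor by ELISA; bidirectional fit vs DMSO baseline.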

[12] = BSK_3C_uPAR: BioMAP Diversity Plus: 3C Assay for Urokinase-type plasminogen activator receptor (uPAR) Biomarker Activity (AID 2282998); details: BioMAP 3C HUVEC, uPAR biomarker ELISA; actives raise or lower the signal
In short: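 Cell-surface uPAR on HUVEC (3C system) read by ELISA at 24 h post-treatment, with DMSO as baseline and fitting in both directions. Parallel cultures stained with SRB to flag overt cytotoxicity.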

[13] = BSK_3C_VCAM1: BioMAP Diversity Plus: 3C Assay for Vascular cell adhesion molecule 1 (VCAM1) Biomarker Activity (AID 2282999); details: BioMAP 3C HUVEC, VCAM1 ELISA, cytokine-stimulated; actives raise or lower the signal
In short: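 Vascular primary endothelium (human umbilical vein) was exposed to chemicals and assayed 24 h later. VCAM-1 levels came from ELISA, with DMSO serving as baseline for bidirectional fitting.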

[14] = read-out: Intercellular Adhesion Molecule 1 (ICAM1), ICAM1 (gene 3383); test: BSK_3C_ICAM1: BioMAP Diversity Plus: 3C Assay for Intercellular Adhesion Molecule 1 (ICAM1) Biomarker Activity (AID 2283003); details: primary human endothelial cells (HUVEC); actives raise or lower the signal
In short: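 ELISA readout of ICAM1 in human umbilical vein endothelial cells in the 3C system, taken 24 h post-dose. Gain or loss of signal versus DMSO was fitted in both directions, with SRB total-protein staining run in parallel.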

[15] = target: human Retinoic Acid Receptor beta (RARb), RARB (gene 5915) (UniProt P10826); test: ATG_RARb_TRANS: Attagene TRANS-FACTORIAL HepG2 Assay for human Retinoic Acid Receptor beta (AID 2283004; active means hit-call score of the fitted dose curve at least 0.9, where 1 is the maximum)
Sequence of human Retinoic Acid Receptor beta (RARb), RARB (gene 5915) (P10826 whole entry, looked up, the tested form may be a part): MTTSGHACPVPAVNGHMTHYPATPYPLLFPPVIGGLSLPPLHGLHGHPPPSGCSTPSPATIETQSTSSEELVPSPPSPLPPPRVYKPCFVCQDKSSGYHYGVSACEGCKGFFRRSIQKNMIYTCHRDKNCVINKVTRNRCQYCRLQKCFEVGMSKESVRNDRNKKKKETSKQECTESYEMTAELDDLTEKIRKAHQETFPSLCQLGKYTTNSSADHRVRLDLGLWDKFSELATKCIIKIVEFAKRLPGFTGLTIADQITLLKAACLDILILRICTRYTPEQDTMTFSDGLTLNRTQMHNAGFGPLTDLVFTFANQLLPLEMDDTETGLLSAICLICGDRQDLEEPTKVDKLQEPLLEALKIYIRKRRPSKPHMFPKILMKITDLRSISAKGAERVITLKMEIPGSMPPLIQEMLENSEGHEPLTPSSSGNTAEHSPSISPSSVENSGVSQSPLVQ
In short: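 Readout is reporter mRNA induction: RNA reverse-transcribed, PCR-amplified, FAM-labelled, HpaI-cut and resolved by capillary electrophoresis. Transiently transfected HepG2 cells carrying exogenous NR–Gal4 chimeras were dosed for 24 h; activity fitted upward relative to DMSO.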

[16] = BSK_4H_Eotaxin3: BioMAP Diversity Plus: 4H Assay for Eotaxin 3 Biomarker Activity (AID 2283000); details: primary human endothelial cells (HUVEC); actives raise or lower the signal;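 on outcome: CCL26 protein level quantified by ELISA in parallel with SRB cytotoxicity check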
In short: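 Readout is Eotaxin-3 (CCL26) level by ELISA in primary human umbilical vein endothelial cells harvested 24 h after chemical exposure; activity fitted in both directions against DMSO control.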

[17] = target: human Peroxisome Proliferator-activated Receptor delta (PPARd), PPARD (gene 5467) (UniProt Q03181); test: ATG_PPARd_TRANS: Attagene TRANS-FACTORIAL HepG2 Assay for human Peroxisome Proliferator-activated Receptor delta (PPARd) (AID 2283002; active means hit-call score of the fitted dose curve at least 0.9, where 1 is the maximum)
Sequence of human Peroxisome Proliferator-activated Receptor delta (PPARd), PPARD (gene 5467) (Q03181 whole entry, looked up, the tested form may be a part): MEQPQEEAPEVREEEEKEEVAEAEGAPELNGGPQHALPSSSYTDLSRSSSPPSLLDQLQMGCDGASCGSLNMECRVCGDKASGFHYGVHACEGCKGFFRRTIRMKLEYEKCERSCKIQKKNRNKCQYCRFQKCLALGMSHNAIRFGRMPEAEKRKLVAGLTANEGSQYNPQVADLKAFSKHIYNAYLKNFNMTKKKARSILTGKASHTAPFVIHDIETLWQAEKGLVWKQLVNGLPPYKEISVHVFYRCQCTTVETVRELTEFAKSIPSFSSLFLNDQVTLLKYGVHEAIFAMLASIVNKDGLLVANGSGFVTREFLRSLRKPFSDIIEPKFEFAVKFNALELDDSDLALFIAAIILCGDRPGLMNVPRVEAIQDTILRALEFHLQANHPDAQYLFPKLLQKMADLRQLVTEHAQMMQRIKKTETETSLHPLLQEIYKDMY
In short: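 Multiplexed trans-activation format: HepG2 liver cells expressing exogenous NR-Gal4 chimeras and GAL4-UAS reporters were exposed for 24 h. Reporter mRNA was detected by RT-PCR with capillary electrophoresis fluorescence; activity fitted as gain of signal relative to DMSO.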

[18] = ATG_M_32_TRANS: Attagene TRANS-FACTORIAL HepG2 Assay for M32 Transcription Factor (Internal Marker) (AID 2282984; active means hit-call score of the fitted dose curve at least 0.9, where 1 is the maximum;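 further: transcript level of a background control reporter unit measured by RT-PCR and capillary electrophoresis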); details: HepG2 Attagene TRANS M32 internal marker reporter
In short: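 After 24 h dosing of transfected HepG2 cells, total RNA was reverse-transcribed, reporter sequences PCR-amplified, 6-FAM labelled by primer extension and HpaI-digested before capillary electrophoresis. Signal increase over DMSO was fitted.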

CCCCCCCCSC(=O)Oc1cc(Cl)nnc1-c1ccccc1
outcome [1]: inactive
outcome [2]: inactive
AC50 [3]: 73.7 µM (active)
outcome [4]: inactive
outcome [5]: inactive
AC50 [6]: 52.7 µM (active)
outcome [7]: inactive
outcome [8]: inactive
outcome [9]: inactive

CCC(C)(C)c1ccc(O)c(C(C)(C)CC)c1
AC50 [1]: 33.4 µM (active)
outcome [10]: inactive
outcome [3]: inactive
outcome [4]: inactive
outcome [5]: inactive
AC50 [6]: 11.1 µM (active)
outcome [7]: inactive
outcome [8]: inactive
AC50 [11]: 12 µM (active)
AC50 [12]: 8.8 µM (active)
AC50 [13]: 11.5 µM (active)
AC50 [9]: 55.2 µM (active)
AC50 [14]: 12.4 µM (active)
outcome [15]: inactive

CCOP(=S)(OCC)Oc1ccc(S(C)=O)cc1 (configuration not stated)
outcome [10]: inactive
outcome [2]: inactive
outcome [3]: inactive
outcome [4]: inactive
outcome [6]: inactive
outcome [7]: inactive
outcome [11]: inactive
outcome [12]: inactive
outcome [13]: inactive
outcome [16]: inactive
outcome [14]: inactive
outcome [15]: inactive

O=C(Nc1ccc2[nH]ccc2c1)c1cc2cc(F)ccc2n1Cc1cccc(F)c1
outcome [1]: inactive
outcome [10]: inactive
outcome [3]: inactive
AC50 [5]: 7.2 µM (active)
AC50 [6]: 8.08 µM (active)
AC50 [7]: 11 µM (active)
outcome [8]: inactive
AC50 [11]: 8.59 µM (active)
AC50 [12]: 7.15 µM (active)
AC50 [14]: 13.7 µM (active)

CCC(=O)C(CC(C)N(C)C)(c1ccccc1)c1ccccc1 (configuration not stated)
outcome [10]: inactive
outcome [2]: inactive
outcome [3]: inactive
outcome [4]: inactive
outcome [6]: inactive
outcome [7]: inactive
AC50 [8]: 48.9 µM (active)
outcome [11]: inactive
outcome [12]: inactive
outcome [16]: inactive
outcome [9]: inactive
outcome [14]: inactive

CC(C)(c1ccc(OCC2CO2)cc1)c1ccc(OCC2CO2)cc1 (configuration not stated)
outcome [1]: inactive
outcome [2]: inactive
outcome [3]: inactive
outcome [4]: inactive
outcome [5]: inactive
AC50 [6]: 8.41 µM (active)
AC50 [7]: 24.9 µM (active)
AC50 [8]: 56.2 µM (active)

Cc1ccc2ccccc2c1C
outcome [4]: inactive
outcome [7]: inactive
outcome [9]: inactive
outcome [15]: inactive

COP(=S)(OC)Oc1c(Cl)cc(C)cc1Cl
outcome [1]: inactive
outcome [3]: inactive
outcome [4]: inactive
outcome [5]: inactive
AC50 [6]: 29.2 µM (active)
outcome [7]: inactive
outcome [8]: inactive
outcome [11]: inactive
outcome [12]: inactive
outcome [9]: inactive
outcome [17]: inactive
outcome [14]: inactive

CNC
outcome [1]: inactive
outcome [10]: inactive
outcome [2]: inactive
outcome [3]: inactive
outcome [4]: inactive
outcome [5]: inactive
outcome [6]: inactive
outcome [7]: inactive
outcome [8]: inactive

BrCCBr
outcome [1]: inactive
outcome [10]: inactive
outcome [2]: inactive
outcome [3]: inactive
outcome [4]: inactive
outcome [5]: inactive
outcome [6]: inactive
outcome [7]: inactive
outcome [8]: inactive
outcome [11]: inactive
outcome [12]: inactive
outcome [16]: inactive
outcome [9]: inactive
outcome [14]: inactive
outcome [15]: inactive

Cc1ccccc1N
outcome [1]: inactive
outcome [10]: inactive
outcome [2]: inactive
outcome [3]: inactive
outcome [5]: inactive
outcome [6]: inactive
outcome [7]: inactive
outcome [8]: inactive
outcome [11]: inactive
outcome [12]: inactive
outcome [9]: inactive
outcome [14]: inactive

CCOC(=O)Nc1cccc(OC(=O)Nc2ccccc2)c1
outcome [2]: inactive
outcome [3]: inactive
outcome [4]: inactive
outcome [5]: inactive
AC50 [6]: 17.2 µM (active)
outcome [7]: inactive
outcome [8]: inactive

O=C(O)Cc1ccccc1
outcome [3]: inactive
outcome [4]: inactive
outcome [5]: inactive
AC50 [6]: 25.9 µM (active)
outcome [7]: inactive
outcome [15]: inactive

CCN1CCC2(CC1)COc1cc3c(cc12)N(C(=O)c1ccc(-c2ccc(-c4nnc(C)o4)cc2C)cc1)CC3
outcome [10]: inactive
outcome [2]: inactive
outcome [3]: inactive
outcome [4]: inactive
outcome [5]: inactive
AC50 [6]: 5.17 µM (active)
outcome [7]: inactive
outcome [8]: inactive
AC50 [11]: 13.2 µM (active)
AC50 [12]: 9.27 µM (active)
AC50 [13]: 26.9 µM (active)
AC50 [16]: 24.1 µM (active)
outcome [9]: inactive
outcome [17]: inactive
AC50 [14]: 29.2 µM (active)
outcome [15]: inactive

CCOP(=S)(OCC)SCCS(=O)(=O)CC
outcome [10]: inactive
outcome [2]: inactive
outcome [3]: inactive
outcome [5]: inactive
AC50 [6]: 19 µM (active)
outcome [7]: inactive
outcome [8]: inactive
outcome [11]: inactive
outcome [12]: inactive
outcome [14]: inactive

O=[N+]([O-])c1ccc2c3c(cccc13)CC2
outcome [18]: inactive
outcome [10]: inactive
outcome [2]: inactive
outcome [3]: inactive
outcome [5]: inactive
AC50 [6]: 6.63 µM (active)
outcome [7]: inactive
outcome [8]: inactive
outcome [11]: inactive
AC50 [12]: 20 µM (active)
outcome [14]: inactive
outcome [15]: inactive

C=CC(=O)OCCCCCC(C)C
outcome [1]: inactive
outcome [10]: inactive
outcome [2]: inactive
outcome [3]: inactive
outcome [4]: inactive
outcome [5]: inactive
outcome [6]: inactive
outcome [7]: inactive
outcome [8]: inactive
outcome [11]: inactive
outcome [12]: inactive
outcome [9]: inactive
outcome [17]: inactive
outcome [14]: inactive
